# Source: PubChem
# Most compounds without a hit are left out; they make up all but 7% or so of the library.
# ATXN viability: reduces viability in counter-screen for ATXN expression inhibitors; S2 cells (HEK-293 line with an ATXN2-luciferase reporter) viability, CellTiter-Fluor protease fluorescence, 24 h; Potency, µM (series often up to 56.7 µM), most hits filed as cytotoxic; actives 0.49% (n = 400,000); also: potency is read from the fitted curve at half-maximal effect; nearly all actives have a fitted effect of over 40% in size
# IL-1B inflam inh: inflammasome signaling inhibition, IL-1 beta readout | THP-1 LPS/ATP IL-1B secretion, AlphaLISA, 16 h; hits give low values | activity change, % at 57.5 µM | actives 4.7% (n = 360,000); in the data active = activity change below about -50%; inconclusive = mostly about -30% to -49%; also: % is scaled to controls: 0 for no effect and ±100 for the full control effect
#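 THP-1 cells pretreated 1 hr with compounds (up to 57.5 uM final), then stimulated with LPS (250 ng/mL final) plus ATP (1.25 mM final); secreted IL-1B measured by AlphaLISA after 16 hr, decreased signal indicating inhibition.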
# a7 integrin act: activates integrin-mediated alleviation for muscular dystrophy | alpha7betagal myoblasts, beta-gal FDG fluorescence, 48 h | Potency, µM (series often up to 38.3 µM), without a hit: top-dose activation, actives largely listed as activators | actives 0.064% (n = 350,000);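 also: potency is read from the fitted curve at half-maximal effect; 100% = response of the positive control SU9516; nearly all actives have a fitted effect of over 60% in size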
#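 Alpha7betagal+/- myoblasts (passage 13) were plated 16-24 hr, then exposed to compounds (1:260 dilution of DMSO stock) for 48 hours at 37C. After MPER lysis, β-galactosidase reporter activity was read as FDG fluorescence (ex 480/em 540) after 30 minutes.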
# ATXN2 expr inh: inhibitors of ATXN2 expression | AID 1745845 | actives 0.72% (n = 360,000) | Potency, µM (series often up to 57 µM), for inactives: at the highest dose activity change, negative = inhibition, hits mostly inhibitors | HEK-293 ATXN2-luciferase reporter, luminescence, 24 h; also: potency is read from the fitted curve at half-maximal effect; % is scaled to controls: 0 for no effect and ±100 for the full control effect; nearly all actives have a fitted effect of over 55% in size
#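 qHTS (up to 57 uM final) was run with 24 h compound exposure of reporter cells at 37 °C. Each well was multiplexed: SteadyGlo luminescence measured ATXN2-luciferase expression after a fluorogenic Gly-Phe-AFC viability readout (25 uM final).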
# DRD3 agonist: agonists of human D3 dopamine receptor; max activation, %; P35462; D3R DiscoveRx beta-arrestin cells, luminescence, 90 min; actives 0.58% (n = 410,000); in the data active = max activation above about 30%; also: 0% is about no effect
# Target sequence (P35462 whole entry, looked up): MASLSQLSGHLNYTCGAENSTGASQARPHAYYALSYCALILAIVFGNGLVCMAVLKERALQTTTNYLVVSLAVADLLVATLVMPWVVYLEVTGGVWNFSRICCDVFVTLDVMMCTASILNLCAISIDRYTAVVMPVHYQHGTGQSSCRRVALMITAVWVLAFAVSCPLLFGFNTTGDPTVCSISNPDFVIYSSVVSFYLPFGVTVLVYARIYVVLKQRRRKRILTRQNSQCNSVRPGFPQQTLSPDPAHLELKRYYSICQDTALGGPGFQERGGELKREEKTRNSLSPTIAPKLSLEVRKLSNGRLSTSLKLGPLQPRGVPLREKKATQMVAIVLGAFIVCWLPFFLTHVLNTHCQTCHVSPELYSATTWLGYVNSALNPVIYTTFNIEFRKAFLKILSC
#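 Agonist mode: compounds and dopamine controls were applied to plated cells for 90 min at 37 degrees C after an overnight attachment at 1500 cells/well. Luminescent read-out followed 30 - 60 minutes at room temperature with DiscoveRx detection reagent.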
# DRD3 antagonist: D3 dopamine receptor (human) antagonism; D3R cells, DiscoveRx beta-arrestin luminescence, antagonist mode; hits give low values; actives 2.5% (n = 360,000); AID 652054; max response, negative = inhibition, %; in the data active = max response below about -50%; inconclusive = no clear call, values can overlap the other calls; also: % is scaled to controls: 0 for no effect and ±100 for the full control effect
#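 Cells plated overnight at 1500 cells/well, then exposed to library compounds with dopamine controls for 90 minutes at 37 degrees C. DiscoveRx reagent added for 30–60 minutes at room temperature; luminescence read, quantitative HTS format.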
# Active calls of the source: *; i = inactive; ? = inconclusive; . = not tested or not shown; [ ] = remark or other dose. Unless noted, calls follow the shape of the dose curve; as a rule, active = well fitted curve in the direction sought with a large enough effect; inconclusive = small, poorly fitted or top-dose-only effect, or another doubt; inactive = no such curve, though single readings can be large; an effect the other way counts as inactive or inconclusive.
SMILES,ATXN viability,IL-1B inflam inh,a7 integrin act,ATXN2 expr inh,DRD3 agonist,DRD3 antagonist
CC(C)CCN1C(=O)c2ccc(C(=O)Nc3ccccc3C(=O)O)cc2C1=O,i,16,-5%,18%,16,90
O=C(C=Cc1cccc(O)c1)c1ccccc1O,?,-93*,-20%,?,-5,-19
CC(C)C(=O)Nc1nnc(SCC(=O)NCc2ccco2)s1,i,13,-9%,-9%,1,12
OC(COC(c1ccc(F)cc1)c1ccc(F)cc1)CN1CCc2ccccc2C1 (stereo not given),i,-72*,-19%,-18%,-6,-18
CC(=O)Nc1cccc(C(=O)NC(C)c2ccc(-n3ccnc3)cc2)c1 (stereo not given),i,11,17%,-1%,-2,-9
CCOc1ccc(-c2ccc(/C=C3/C(=N)N4C(C)=CSC4=NC3=O)o2)c([N+](=O)[O-])c1,?,13,-35%,-10%,7,8
O=C(O)c1ccccc1-c1ccccc1C(=O)Nc1nc2ccccc2s1,i,15,-3%,8%,10,-2
COc1ccc(Br)cc1CN(C)C(=O)c1ccccc1SCC(=O)N1CCCC1,i,-53*,0%,0%,-7,-2
O=C(CSc1nc2ccccc2[nH]1)N1CCN(c2ccccc2)CC1,i,-1,11%,4%,3,14
Cc1nc(N)sc1C(=O)N/N=C/c1c[nH]c2ccccc12,i,-55*,-14%,-9%,-8,-9
CN(C)CCNC(=O)CN1C(=O)CSc2ccc(S(=O)(=O)N3CCCCC3)cc21,i,-20,-8%,3%,-3,-18
CCC(=O)N1CCC2(CC1)Oc1ccc(Cl)cc1C(=O)C21CC(c2cccnc2)=NO1 (stereo not given),i,-8,-25%,0%,0,22
O=S(=O)(c1ccc(Cl)cc1)c1snnc1-c1ccccc1,25µM*,-115*,-58%,20µM*,-10,-64*
Cc1cccc(Cn2cc(S(=O)(=O)c3ccc(Cl)cc3)c(=O)c3cc4c(cc32)OCO4)c1,i,.,.,-8%,-7,.
O=C(O)c1ccc(N/N=C/C=C/c2ccc([N+](=O)[O-])o2)cc1,?,-15,?,-15%,-12,-53*
Cc1ccc(Oc2nc(CN3CCOCC3)nc3sc4c(c23)CCC(C)C4)cc1C (stereo not given),?,0,-16%,1%,-6,4
CC1=C(C)C(=O)N(c2ccccn2)C1=O,?,17,0%,-9%,7,-25
CC1CCN(CCCCOc2ccccc2F)CC1,i,-6,14%,-33%,-16,-82*
CC(C)=CCC/C(C)=C/C=N/NC(=O)c1ccc([N+](=O)[O-])cc1,?,10,-11%,?,-15,-22
Cc1ccc2c(c1)N(C(=O)CCC(=O)NC1CCC(C)CC1)CCO2 (stereo not given),i,-12,26%,8%,-12,-96*
Nc1nc(COc2ccc3ccccc3c2)cs1,i,?,34%,46%,-8,-28
COc1ccc(C2c3ccc4ccccc4c3Oc3ncn(CCN(C)C)c(=N)c32)cc1 (stereo not given),?,-98*,-66%,-29%,-11,-16
CCN1CCN(Cc2ccc(NC(=O)c3ccc(C)c(NC(=O)c4cccc(-c5cn[nH]c(=O)c5)c4)c3)cc2C(F)(F)F)CC1,?,-96*,0%,?,-24,-9
Nc1nccc(/C=C/c2c(F)cccc2Cl)n1,i,-85*,-9%,-4%[11.3 µM],1,5
O=S(=O)(c1ccc(Cl)s1)N1CCN(CCc2ccccc2)CC1,i,i,0%,-14%,-1,-1
